Screens deposited in PubChem by National Center for Advancing Translational Sciences (NCATS).
12-LOX inh: ALOX12 (human) lipoxygenase inhibition; P18054; hit rate 1.1% among 580,000; purified 12hLO, xylenol orange hydroperoxide absorbance; Potency, µM (series often up to 108 µM), without a hit: at the top dose activity change, negative = inhibition, usual class: inhibitors; also: % is scaled to controls: 0 for no effect and ±100 for the full control effect
Target sequence (P18054 whole entry, looked up): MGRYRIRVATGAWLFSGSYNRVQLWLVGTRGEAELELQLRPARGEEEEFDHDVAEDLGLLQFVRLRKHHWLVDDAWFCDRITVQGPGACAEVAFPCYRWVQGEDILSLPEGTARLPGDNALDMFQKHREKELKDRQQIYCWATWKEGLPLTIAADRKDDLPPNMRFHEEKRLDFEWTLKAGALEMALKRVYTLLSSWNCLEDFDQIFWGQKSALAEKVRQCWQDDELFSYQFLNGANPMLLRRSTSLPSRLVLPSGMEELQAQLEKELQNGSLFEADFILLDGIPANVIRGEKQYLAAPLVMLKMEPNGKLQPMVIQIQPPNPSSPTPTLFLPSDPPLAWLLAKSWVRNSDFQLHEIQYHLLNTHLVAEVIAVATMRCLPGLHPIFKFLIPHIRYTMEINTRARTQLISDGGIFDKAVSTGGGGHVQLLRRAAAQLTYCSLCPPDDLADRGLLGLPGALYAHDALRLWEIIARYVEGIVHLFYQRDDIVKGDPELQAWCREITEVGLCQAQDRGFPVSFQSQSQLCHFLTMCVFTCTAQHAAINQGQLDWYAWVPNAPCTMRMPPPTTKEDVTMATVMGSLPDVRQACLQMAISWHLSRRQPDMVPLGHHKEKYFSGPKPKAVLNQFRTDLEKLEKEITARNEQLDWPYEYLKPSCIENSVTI
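Purified human 12hLO (150 nM final) in 25 mM Hepes, 0.01% Triton X-100, pH 7.0 was preincubated 15 min at room temperature with compound. Then 40 uM arachidonic acid was added, 30 min. Hydroperoxide was read by Fe-XO absorbance ratio 573/405 nm.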
JMJD2A Tudor: blocks the human JMJD2A Tudor domain; AlphaScreen JMJD2A-Tudor / H3K4me3 peptide binding; Potency, µM (series often up to 114 µM), inactives show at the top dose activity change, negative = inhibition, usual class: inhibitors; hit rate 4.4% among 390,000; AID 504339; also: % is scaled to controls: 0 for no effect and ±100 for the full control effect; nearly all actives have a fitted effect of over 50% in size
G9a block: blocks human histone lysine methyltransferase G9a; G9a H3K9 monomethylation, AlphaScreen, 2 h; Potency, µM (highest dose often 102 µM), without a hit: at the top dose activity, negative = inhibition, hits mostly inhibitors; hit rate 8.8% among 350,000; also: % is scaled to controls: 0 for no effect and ±100 for the full control effect; nearly all actives have a fitted effect of over 75% in size
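Compounds were preincubated with 20 nM G9a for 15 min, after which biotinylated H3K9 peptide (500 nM) and SAM (20 uM) started a 2 h room-temperature reaction. Monomethylated product was quantified by antibody-based AlphaScreen chemiluminescence.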
PLK1 PBD block: inhibitors of human PLK1 polo-box domain binding; P53350; Potency, µM, for the others: max response, negative = inhibition, usual class: inhibitors; hit rate 2.8% among 360,000; Plk1 PBD binding of FITC phosphopeptide, fluorescence polarization; also: series mostly up to about 57 µM; % is scaled to controls: 0 for no effect and ±100 for the full control effect; nearly all actives have a fitted effect of over 65% in size
BAZ2B block: BAZ2B (human) inhibition; Q9UIF8; AlphaScreen BAZ2B-H3K14Ac peptide displacement; Potency, µM (titrated, usually from 114 µM), for the others: at the highest dose activity change, negative = inhibition, most hits filed as inhibitors; hit rate 4.4% among 360,000; AID 504333; also: % is scaled to controls: 0 for no effect and ±100 for the full control effect; nearly all actives have a fitted effect of over 60% in size
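Multi-concentration screen (max 110 uM) measuring displacement of acetylated histone H3 peptide from BAZ2B by AlphaScreen, using 50 nM protein, 50 nM peptide and 10 ug/mL streptavidin donor plus Ni-chelate acceptor beads.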
HP1b chromo inh: inhibitors of HP1-beta chromodomain binding to methylated histone tails; P83916; AlphaScreen HP1-beta / biotin-H3K9me3 peptide binding; Potency, µM (series often up to 114 µM), for the others: top-dose activity change, negative = inhibition, usual class: inhibitors; hit rate 0.56% among 390,000; AID 540317; also: nearly all actives have a fitted effect of over 70% in size
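HP1-beta protein (50 nM final) preincubated 30 min at room temperature with biotinylated H3(1-18)K9me3 peptide (50 nM) in PBS pH 7.4, 0.01% Tween-20, then compound added for 30 min. AlphaScreen streptavidin donor/nickel chelate acceptor beads (10 ug/mL final), 30 min dark, luminescence read.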
The depositor's hits bear a star; ? = inconclusive; nt = not tested or not shown; [ ] = another dose, or the depositor's remark. A selection: hits, their analogues and other compounds. The true share with any hit is near 9%. Calls follow the shape of the dose curve; as a rule, active = well fitted curve in the direction sought with a large enough effect; inconclusive = small, poorly fitted or top-dose-only effect, or another doubt; inactive = no such curve, though single readings can be large; an effect the other way counts as inactive or inconclusive. Potency is read from the fitted curve at half-maximal effect.

SMILES	12-LOX inh	JMJD2A Tudor	G9a block	PLK1 PBD block	BAZ2B block	HP1b chromo inh
O=C(NCCN1CCOCC1)c1cc(-c2ccc(-c3ccccc3)cc2)nc2ccccc12	-69.7%	nt	nt	nt	nt	nt
CCCn1c(SCC(=O)NCC(=O)Nc2ccc(F)c(F)c2F)nc2ccccc2c1=O	?	?	15.7%[12.7 µM]	-2.3%	-1.0%	19.5%
CCC1(c2ccccc2)NC(=S)N(c2ccc(C)c(C)c2)N1 (configuration not stated)	?	?	7.94µM*	-14.4%	?	17.1%
CCC1(CC)NC(=O)N(CC(=O)OCC(=O)NC(=O)c2ccccc2OC)C1=O	?	-13.6%	-10.7%	-10.8%	8.9%	-5.6%
CCOC(=O)c1c(C)oc2ncnc(N3CCN(c4ccccc4)CC3)c12	-8.8%	-29.8%	-10.8%[59 µM]	nt	-13.6%[57.1 µM]	-5.7%
Cn1c(=O)c2c(-c3ccc(Cl)cc3)n(Cc3ccc(Cl)cc3)cc2n(C)c1=O	?	-12.8%	-37.2%[59 µM]	nt	-31.6%	5.8%
COC(=O)c1scc(S(=O)(=O)C(C)C)c1N/N=C(\C#N)C(=O)c1ccc(Cl)cc1	-24.8%	?	50.1µM*	-12.4%	-33.3%	-5.6%
Cc1ccc(OCCOCCN2CCCC2)c(Br)c1	?	28.2µM*	35.5µM*	-10.9%	56.2µM*	?
CC(C)(C)c1ccc(Cc2n[nH]c(=S)[nH]c2=O)cc1	15.8µM*	-8.4%	23.1%[2.33 µM]	-13.1%	1.8%	35.9%
O=C(NC1C/C=C\C(c2ccccc2)N(c2ccccc2)C(=O)C1)OCC1c2ccccc2-c2ccccc21 (configuration not stated)	nt	-29.5%	nt	-18.8%	nt	8.1%
O=C1NCCN(Cc2cccc(Oc3ccccc3)c2)C1CC(=O)N1CCCCC1 (configuration not stated)	-7.7%	-29.7%	nt	-8.7%	-24.5%	3.7%
COc1cc(C(=O)OCc2cccc(C(F)(F)F)c2)ccc1OCc1ccc(Cl)cc1Cl	0.4%	nt	nt	nt	nt	nt
C[S+](=O)([O-])N1CCCC2(C1)C(=NC1CCCC1)NC(=O)N2c1cc(F)cc(F)c1 (configuration not stated)	89.1µM*	nt	nt	nt	nt	nt
CCOC(=O)C1CCN(C(=O)Cn2cnc3sc(C)c(S(=O)(=O)N4CCC(C)CC4)c3c2=O)CC1	-1.9%	-10.2%	11.4%	-5.3%	-0.1%	5.3%
O=C(N/N=C/c1cc(Cl)ccc1O)c1ccc(Br)cc1	-15.8%	25.1µM*	6.0%[59 µM]	-7.7%	?	28.9%
C[C@@H]1NC(=O)c2cc([N+](=O)[O-])cc(I)c2OCC[C@@H](C(=O)NC(CC(=O)O)C(N)=O)NC(=O)[C@H](CCC(=O)O)NC1=O (some centres not stated)	nt	?	35.5µM*	-16.1%	-27.4%	0.0%
CCc1ccccc1NC(=O)CN(C)CC(=O)NC(=O)NCC(F)(F)F	-6.0%	nt	nt	nt	nt	nt
Cc1ccc(-c2csc(CCn3nc(C)c4c(C(F)(F)F)cc(=O)[nH]c43)n2)cc1	10µM*	nt	nt	nt	nt	nt
Cc1cc(C)c(OCCOCCN2CCN(C)CC2)c(Cl)c1	?	1.58µM*	3.55µM*	-5.9%	31.6µM*	?
CCCN(C(=O)Cn1nc(Cc2ccncc2)c2ccccc2c1=O)c1ccc(OCC)cc1	-9.9%	nt	nt	nt	nt	nt
O=c1oc2ccccc2c(NCc2ccccc2)c1[N+](=O)[O-]	-0.6%	-1.4%	?	0.4%	-3.1%	35.6%
CSc1ccccc1C(=O)Nc1ccccc1C(=O)NC(C)C	?	?	22.5%[12.7 µM]	29.9µM*	-10.8%	-8.4%
CCOC(=O)c1c(C)oc2c1c(C(c1ccncc1)N1CCOCC1)c(O)c1ccccc12 (configuration not stated)	?	?	?	10.6µM*	14.1µM*	70.8µM*
NC(=S)NN=Cc1ccc(-c2ccc(S(=O)(=O)Nc3ncccn3)cc2)o1	?	50.1µM*	nt	29.9µM*	nt	?
O=C(NNC(=S)NC(=O)c1ccccc1[N+](=O)[O-])c1ccccc1	-18.5%	-2.6%	?	-2.7%	10.6%	29.5%
SMILES	12-LOX inh	JMJD2A Tudor	G9a block	PLK1 PBD block	BAZ2B block	HP1b chromo inh
Clc1ccc(/C=N/c2c(-c3ccco3)nc3ccccn23)cc1	2.4%	44.7µM*	?	-3.4%	?	?
Cc1ccc(S(=O)(=O)Nc2nc(-c3ccc(F)cc3)cs2)cc1	?	-33.9%	50.1µM*	?	?	-15.3%
O=C(Cc1ccccc1F)Nc1cc(S(=O)(=O)N2CCOCC2)ccc1N1CCOCC1	-15.5%	-6.0%	3.0%[12.7 µM]	-0.3%	0.1%	38.6%
COC1CCCN(c2cc(-c3ccsc3)nc3c(C)noc23)C1 (configuration not stated)	-22.3%[176 µM]	nt	nt	nt	nt	nt
O=C(c1cc2c(s1)CCCC2)n1cccn1	10.3%	113.2%	56.1%[59 µM]	-6.3%	147.2%	253.9%
COc1ccc(CN2CCNC(=O)C2CC(=O)NC2CCC2)c(OC)c1 (configuration not stated)	?	-8.1%	-17.6%	-18.0%	-12.6%	18.0%
CN(Cc1cccs1)CC(O)COCc1ccco1 (configuration not stated)	?	-9.0%	44.7µM*	0.5%	-14.9%	9.2%
Cc1ccc(C(=O)Nc2ccc3c(c2)OCO3)o1	-15.3%	-6.9%[11.4 µM]	3.7%[12.7 µM]	11.9µM*	2.1%	-22.1%
CCC1(c2ccc(Cl)cc2)NC(=S)N(c2ccc(C)c(C)c2)N1 (configuration not stated)	?	-26.4%	17.8µM*	-27.3%	-25.7%	15.3%
CC(=O)C1=C(O)C(=O)N(Cc2cccnc2)C1c1ccc(O)cc1 (configuration not stated)	?	-19.5%[11.4 µM]	50.1µM*	26.7µM*	79.4µM*	6.3%
Cc1cccc(NC(=O)C2C(c3ccccc3)C2(Cl)Cl)c1 (configuration not stated)	?	22.7%	nt	-0.1%	2.1%	83.4%
Cn1c(COc2ccccc2)nnc1SCC(=O)Nc1ccc2c(c1)OCO2	-0.2%	-12.2%	-35.0%[59 µM]	-3.6%	-4.6%	22.8%
C[C@@H]1NC(=O)c2cc([N+](=O)[O-])cc(I)c2NCCCC[C@@H](C(N)=O)NC(=O)[C@H](CCC(=O)O)NC1=O	nt	-16.9%	39.8µM*	-11.8%	-33.3%	9.6%
Cc1ccc(-c2noc([C@@H]3C[C@@H](O)CN3Cc3ccccc3O)n2)cc1F	31.6µM*	nt	nt	nt	nt	nt
COc1ccccc1Oc1ccc2c(c1)C(=O)N(c1cccc(O)c1)C2=O	-18.7%	?	1.7%[59 µM]	-7.3%	-7.1%	-13.7%
COc1ccc(NC(=S)Nc2ccc(S(=O)(=O)N3CCOCC3)cc2)c(OC)c1	-6.8%	-8.6%	-9.1%[59 µM]	-20.9%	-20.1%	-6.3%
CCc1ccc(OCC(=O)NNC(=S)NC(=O)C2CC2)c(Br)c1	?	?	10µM*	-19.6%	?	10.5%
Cc1cc(C)cc(OCC(=O)Nc2nc(-c3cccnc3)cs2)c1	16.8%	-14.2%	10µM*	11.9µM*	-5.0%	?
CC(=O)Oc1ccc(/C=c2\sc3ncnn3c2=O)cc1	-3.0%	-10.4%	?	-9.8%	?	29.1%
CCc1nnc(NS(=O)(=O)c2ccc(N/C=C\C(=O)c3cccc(OC)c3)cc2)s1	?	-13.2%	50.1µM*	-29.3%	-37.7%	28.7%
Cc1sc2ncnc(N/N=C/c3ccccc3O)c2c1C	?	?	64.8%[59 µM]	-0.2%	35.5µM*	-6.0%
N#C/C(=C/c1ccc(OCc2ccc(C(=O)O)cc2)cc1)C(=O)Nc1ccccc1	nt	25.1µM*	50.1µM*	?	79.4µM*	0.9%
CCOC(=O)N1CCN(C(=O)CCCCn2c(=S)[nH]c3ccsc3c2=O)CC1	?	?	31.6µM*	-6.1%	-32.5%	20.3%
